Data taken from publication PMC7862700, “An all-to-all approach to the identification of sequence-specific readers for epigenetic DNA modifications on cytosine”.

Columns and labels:
Assay in all cases: DAPPL (digital affinity profiling via proximity ligation, sequencing); 10 mM Tris-HCl pH 7.5, 50 mM NaCl, 1 mM DTT, 4% glycerol, room temperature, 30 min; GST-TFs on glutathione beads, 16-mer random dsDNA library, 0.1% formaldehyde crosslink after washing; high values mean tight binding
FEV = target: T1, FEV (Homo sapiens, UniProt Q99581 1-238); details: protein: recombinant; tags: N-terminal GST; dsDNA, one strand shown
T1 sequence: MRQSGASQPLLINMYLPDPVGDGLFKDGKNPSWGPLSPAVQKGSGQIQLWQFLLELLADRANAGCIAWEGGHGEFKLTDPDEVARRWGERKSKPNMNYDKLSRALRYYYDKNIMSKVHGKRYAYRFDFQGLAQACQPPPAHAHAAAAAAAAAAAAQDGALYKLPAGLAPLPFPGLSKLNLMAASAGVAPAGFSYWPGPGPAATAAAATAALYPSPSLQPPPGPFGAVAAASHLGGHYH
Outline: (§1)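 Sequencing on an Illumina NextSeq500 followed washing, crosslinking with 0.1% formaldehyde, proximity ligation (BsaI/T4 ligase, 1 h, 37 °C) and PCR amplification of pools that had been incubated for 30 min at room temperature with 200 nmole of a random double-stranded 16-mer DNA library in Tris/NaCl/DTT/glycerol buffer. Each pool held DNA-barcoded human transcription factors, expressed in yeast as GST fusions and captured on glutathione beads, plus a tag-only sample. Binding signal is a hexamer's read frequency for a factor divided by its frequency in the tag-only sample.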

ETV5 = ETV5 (Homo sapiens, UniProt P41161 1-510); details: protein: recombinant; tags: N-terminal GST; dsDNA, one strand shown
ETV5, sequence (P41161 whole entry): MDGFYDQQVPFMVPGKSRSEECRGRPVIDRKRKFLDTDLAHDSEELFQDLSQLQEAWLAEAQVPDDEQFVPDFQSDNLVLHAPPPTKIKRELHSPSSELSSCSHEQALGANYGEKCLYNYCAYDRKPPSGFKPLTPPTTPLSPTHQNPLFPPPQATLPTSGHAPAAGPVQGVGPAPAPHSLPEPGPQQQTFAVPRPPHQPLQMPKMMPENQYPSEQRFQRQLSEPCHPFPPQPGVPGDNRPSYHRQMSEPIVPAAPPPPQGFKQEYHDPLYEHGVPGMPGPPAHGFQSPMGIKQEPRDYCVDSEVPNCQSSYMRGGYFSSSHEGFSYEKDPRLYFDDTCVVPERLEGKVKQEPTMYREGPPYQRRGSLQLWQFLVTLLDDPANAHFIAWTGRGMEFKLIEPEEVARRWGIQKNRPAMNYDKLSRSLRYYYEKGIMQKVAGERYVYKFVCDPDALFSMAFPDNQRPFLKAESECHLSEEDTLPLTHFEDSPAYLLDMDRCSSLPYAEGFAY
Outline: as §1

HSF1 = HSF1 (Homo sapiens, UniProt Q00613 1-529); details: protein: recombinant; tags: N-terminal GST; chain copies: 3; dsDNA, one strand shown
HSF1, sequence (Q00613 whole entry): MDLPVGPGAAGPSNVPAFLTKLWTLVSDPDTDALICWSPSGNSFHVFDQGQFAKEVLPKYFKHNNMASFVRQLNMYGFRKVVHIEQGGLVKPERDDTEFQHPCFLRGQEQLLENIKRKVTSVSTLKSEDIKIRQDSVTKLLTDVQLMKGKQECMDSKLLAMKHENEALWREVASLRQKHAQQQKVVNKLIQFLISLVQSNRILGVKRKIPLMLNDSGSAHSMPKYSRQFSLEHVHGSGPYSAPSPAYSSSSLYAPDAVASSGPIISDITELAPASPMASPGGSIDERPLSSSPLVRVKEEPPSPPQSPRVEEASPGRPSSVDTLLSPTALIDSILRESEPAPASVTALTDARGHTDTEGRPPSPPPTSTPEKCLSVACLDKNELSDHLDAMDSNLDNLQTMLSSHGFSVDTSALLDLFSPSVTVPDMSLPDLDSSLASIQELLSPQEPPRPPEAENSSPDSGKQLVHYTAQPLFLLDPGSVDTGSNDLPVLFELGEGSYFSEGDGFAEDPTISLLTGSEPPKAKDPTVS
Outline: as §1

ELF4 = ELF4 (Homo sapiens, UniProt Q99607 1-663); details: protein: recombinant; tags: N-terminal GST; dsDNA, one strand shown
ELF4, sequence (Q99607 whole entry): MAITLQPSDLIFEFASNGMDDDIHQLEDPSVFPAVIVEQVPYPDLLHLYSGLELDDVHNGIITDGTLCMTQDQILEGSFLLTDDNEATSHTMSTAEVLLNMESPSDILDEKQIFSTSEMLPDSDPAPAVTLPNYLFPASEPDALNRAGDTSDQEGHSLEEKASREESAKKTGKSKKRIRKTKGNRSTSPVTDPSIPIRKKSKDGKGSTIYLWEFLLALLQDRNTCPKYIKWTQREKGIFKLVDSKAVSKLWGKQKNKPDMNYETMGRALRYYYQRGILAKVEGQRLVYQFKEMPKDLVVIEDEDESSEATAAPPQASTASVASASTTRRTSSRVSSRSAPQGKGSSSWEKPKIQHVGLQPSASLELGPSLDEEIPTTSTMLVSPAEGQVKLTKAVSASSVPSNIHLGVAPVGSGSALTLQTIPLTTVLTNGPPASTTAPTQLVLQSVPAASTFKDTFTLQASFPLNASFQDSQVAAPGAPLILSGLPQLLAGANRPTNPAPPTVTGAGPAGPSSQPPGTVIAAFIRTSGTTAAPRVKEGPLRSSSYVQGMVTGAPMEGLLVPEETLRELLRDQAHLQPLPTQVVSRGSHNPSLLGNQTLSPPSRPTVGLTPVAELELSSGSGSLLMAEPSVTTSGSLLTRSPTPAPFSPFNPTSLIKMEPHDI
Outline: as §1

ETV2 = target: T2, ETV2 (Homo sapiens, UniProt O00321 1-342); details: protein: recombinant; tags: N-terminal GST; dsDNA, one strand shown
T2 sequence: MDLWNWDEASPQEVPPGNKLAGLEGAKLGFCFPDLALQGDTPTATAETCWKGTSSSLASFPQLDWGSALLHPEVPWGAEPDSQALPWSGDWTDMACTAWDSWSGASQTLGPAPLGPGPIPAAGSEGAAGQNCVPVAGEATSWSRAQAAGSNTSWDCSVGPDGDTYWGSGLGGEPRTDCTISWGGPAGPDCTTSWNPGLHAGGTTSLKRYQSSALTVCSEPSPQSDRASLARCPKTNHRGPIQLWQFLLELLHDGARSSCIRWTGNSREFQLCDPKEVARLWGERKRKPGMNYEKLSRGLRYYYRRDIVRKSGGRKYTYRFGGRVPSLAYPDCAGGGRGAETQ
Outline: as §1

CRX = CRX (Homo sapiens, UniProt O43186 1-299); details: protein: recombinant; tags: N-terminal GST; dsDNA, one strand shown
CRX, sequence (O43186 whole entry): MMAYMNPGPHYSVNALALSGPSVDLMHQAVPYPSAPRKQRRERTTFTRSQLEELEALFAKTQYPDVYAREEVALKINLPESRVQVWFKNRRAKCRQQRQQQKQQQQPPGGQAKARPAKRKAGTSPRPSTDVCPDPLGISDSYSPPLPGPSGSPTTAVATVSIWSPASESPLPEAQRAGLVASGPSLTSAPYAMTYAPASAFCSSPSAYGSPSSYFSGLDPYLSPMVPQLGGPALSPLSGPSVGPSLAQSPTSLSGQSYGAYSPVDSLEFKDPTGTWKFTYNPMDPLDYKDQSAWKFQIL
Outline: as §1

ETV1 = ETV1 (Homo sapiens, UniProt P50549 1-477); details: protein: recombinant; tags: N-terminal GST; dsDNA, one strand shown
ETV1, sequence (P50549 whole entry): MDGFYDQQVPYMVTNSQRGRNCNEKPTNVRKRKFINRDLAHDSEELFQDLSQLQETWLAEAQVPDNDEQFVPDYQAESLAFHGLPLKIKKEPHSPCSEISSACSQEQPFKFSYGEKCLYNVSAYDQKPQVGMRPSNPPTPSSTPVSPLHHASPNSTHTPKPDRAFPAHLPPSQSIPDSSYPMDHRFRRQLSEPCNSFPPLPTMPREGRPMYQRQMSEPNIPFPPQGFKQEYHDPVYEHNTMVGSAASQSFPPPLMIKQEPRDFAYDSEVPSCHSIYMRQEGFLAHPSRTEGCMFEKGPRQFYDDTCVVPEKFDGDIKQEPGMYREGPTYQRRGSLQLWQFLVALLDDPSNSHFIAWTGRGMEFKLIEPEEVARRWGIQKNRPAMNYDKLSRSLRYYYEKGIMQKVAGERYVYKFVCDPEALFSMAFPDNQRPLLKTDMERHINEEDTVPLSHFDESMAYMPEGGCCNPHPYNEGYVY
Outline: as §1

ERF = target: T3, ERF (Homo sapiens, UniProt P50548 1-548); details: protein: recombinant; tags: N-terminal GST; dsDNA, one strand shown
T3 sequence: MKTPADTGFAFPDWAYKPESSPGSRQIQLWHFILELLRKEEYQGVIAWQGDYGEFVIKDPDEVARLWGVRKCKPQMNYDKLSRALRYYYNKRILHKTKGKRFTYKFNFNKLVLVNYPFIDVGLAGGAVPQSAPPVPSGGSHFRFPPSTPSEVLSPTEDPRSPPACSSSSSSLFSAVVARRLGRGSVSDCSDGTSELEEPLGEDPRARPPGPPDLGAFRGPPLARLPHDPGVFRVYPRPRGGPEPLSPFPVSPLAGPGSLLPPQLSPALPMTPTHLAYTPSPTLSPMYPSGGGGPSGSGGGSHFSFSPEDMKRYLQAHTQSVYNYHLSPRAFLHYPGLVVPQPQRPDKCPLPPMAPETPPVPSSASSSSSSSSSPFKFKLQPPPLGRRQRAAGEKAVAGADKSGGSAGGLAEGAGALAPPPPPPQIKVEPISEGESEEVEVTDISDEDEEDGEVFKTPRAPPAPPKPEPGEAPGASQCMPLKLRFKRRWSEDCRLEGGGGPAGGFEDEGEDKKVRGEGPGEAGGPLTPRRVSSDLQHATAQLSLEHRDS
Outline: as §1

ETV3L = target: T4, ETV3L (Homo sapiens, UniProt Q6ZN32 1-361); details: protein: recombinant; tags: N-terminal GST; dsDNA, one strand shown
T4 sequence: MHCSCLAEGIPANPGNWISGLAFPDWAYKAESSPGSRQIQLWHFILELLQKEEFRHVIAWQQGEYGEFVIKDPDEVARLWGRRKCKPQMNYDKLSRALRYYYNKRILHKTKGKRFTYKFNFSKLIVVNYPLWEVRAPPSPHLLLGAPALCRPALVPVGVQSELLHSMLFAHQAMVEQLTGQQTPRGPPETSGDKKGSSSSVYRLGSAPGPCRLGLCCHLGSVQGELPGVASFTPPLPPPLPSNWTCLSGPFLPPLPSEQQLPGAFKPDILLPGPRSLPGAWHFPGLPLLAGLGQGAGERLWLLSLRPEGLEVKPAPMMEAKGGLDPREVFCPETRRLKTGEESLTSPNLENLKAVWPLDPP
Outline: as §1

ETS2 = target: T5, ETS2 (Homo sapiens, UniProt P15036 1-469); details: protein: recombinant; tags: N-terminal GST; dsDNA, one strand shown
T5 sequence: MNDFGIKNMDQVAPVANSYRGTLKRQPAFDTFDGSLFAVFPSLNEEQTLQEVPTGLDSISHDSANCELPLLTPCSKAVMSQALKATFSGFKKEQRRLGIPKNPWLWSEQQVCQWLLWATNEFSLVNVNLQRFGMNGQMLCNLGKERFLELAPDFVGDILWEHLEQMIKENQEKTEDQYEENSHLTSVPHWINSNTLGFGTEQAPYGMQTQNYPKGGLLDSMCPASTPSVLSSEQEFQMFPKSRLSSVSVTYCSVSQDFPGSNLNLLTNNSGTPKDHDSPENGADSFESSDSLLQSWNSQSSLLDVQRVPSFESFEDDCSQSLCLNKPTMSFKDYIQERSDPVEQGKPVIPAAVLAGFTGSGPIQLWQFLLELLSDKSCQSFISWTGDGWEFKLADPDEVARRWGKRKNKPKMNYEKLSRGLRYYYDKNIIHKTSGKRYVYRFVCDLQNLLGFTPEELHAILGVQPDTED
Outline: as §1

SPDEF = target: T6, SPDEF (Homo sapiens, UniProt O95238 1-335); details: protein: recombinant; tags: N-terminal GST; dsDNA, one strand shown
T6 sequence: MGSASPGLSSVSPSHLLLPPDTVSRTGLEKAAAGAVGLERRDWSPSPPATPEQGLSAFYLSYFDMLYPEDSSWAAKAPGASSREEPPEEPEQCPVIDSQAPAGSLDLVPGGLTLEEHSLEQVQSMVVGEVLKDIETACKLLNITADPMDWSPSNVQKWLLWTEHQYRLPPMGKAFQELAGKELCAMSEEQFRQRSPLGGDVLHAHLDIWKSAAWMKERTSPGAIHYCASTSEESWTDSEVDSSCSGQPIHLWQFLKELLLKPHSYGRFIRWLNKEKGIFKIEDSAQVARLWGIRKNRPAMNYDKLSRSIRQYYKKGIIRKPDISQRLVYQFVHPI
Outline: as §1

ETV7 = target: T7, ETV7 (Homo sapiens, UniProt Q9Y603 1-341); details: protein: recombinant; tags: N-terminal GST; dsDNA, one strand shown
T7 sequence: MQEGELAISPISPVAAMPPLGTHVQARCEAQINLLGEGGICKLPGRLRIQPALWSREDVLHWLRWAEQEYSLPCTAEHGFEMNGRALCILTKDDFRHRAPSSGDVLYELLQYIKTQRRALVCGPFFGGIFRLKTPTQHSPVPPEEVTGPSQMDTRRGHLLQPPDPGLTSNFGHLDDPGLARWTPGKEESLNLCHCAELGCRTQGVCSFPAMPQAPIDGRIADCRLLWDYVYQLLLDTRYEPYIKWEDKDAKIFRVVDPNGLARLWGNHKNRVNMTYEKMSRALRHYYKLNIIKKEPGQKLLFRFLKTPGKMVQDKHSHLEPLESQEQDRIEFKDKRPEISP
Outline: as §1

ELF5 = target: T8, ELF5 (Homo sapiens, UniProt Q9UKW6-2 1-255); details: protein: recombinant; tags: N-terminal GST; dsDNA, one strand shown
T8 sequence: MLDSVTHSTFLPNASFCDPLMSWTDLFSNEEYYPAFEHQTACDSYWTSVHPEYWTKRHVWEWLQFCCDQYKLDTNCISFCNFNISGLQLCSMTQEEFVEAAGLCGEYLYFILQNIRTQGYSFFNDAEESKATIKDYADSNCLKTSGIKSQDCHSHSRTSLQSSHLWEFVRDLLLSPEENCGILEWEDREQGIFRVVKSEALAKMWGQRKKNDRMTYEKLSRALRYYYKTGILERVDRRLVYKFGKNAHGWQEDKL
Outline: as §1

ETV3 = target: T9, ETV3 (Homo sapiens, UniProt P41162-2 1-143); details: protein: recombinant; tags: N-terminal GST; dsDNA, one strand shown
T9 sequence: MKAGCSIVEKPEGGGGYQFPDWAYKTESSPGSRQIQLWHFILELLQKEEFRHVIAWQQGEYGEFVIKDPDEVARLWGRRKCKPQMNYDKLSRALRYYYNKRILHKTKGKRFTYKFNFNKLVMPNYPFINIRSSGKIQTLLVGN
Outline: as §1

ETV6 = ETV6 (Homo sapiens, UniProt P41212 1-452); details: protein: recombinant; tags: N-terminal GST; dsDNA, one strand shown
ETV6, sequence (P41212 whole entry): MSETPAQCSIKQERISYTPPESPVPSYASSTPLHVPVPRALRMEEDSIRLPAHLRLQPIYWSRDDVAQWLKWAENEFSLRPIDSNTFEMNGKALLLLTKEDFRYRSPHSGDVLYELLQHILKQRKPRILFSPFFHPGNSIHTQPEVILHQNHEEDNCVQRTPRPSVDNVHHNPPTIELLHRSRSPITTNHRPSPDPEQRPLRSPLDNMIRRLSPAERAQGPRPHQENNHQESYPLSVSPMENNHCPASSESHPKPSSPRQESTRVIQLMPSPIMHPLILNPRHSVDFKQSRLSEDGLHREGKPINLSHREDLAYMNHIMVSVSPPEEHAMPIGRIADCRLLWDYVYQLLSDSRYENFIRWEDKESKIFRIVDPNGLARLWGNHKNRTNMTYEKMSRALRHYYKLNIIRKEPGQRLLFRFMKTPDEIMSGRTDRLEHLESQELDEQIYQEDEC
Outline: as §1

ELK4 = target: T10, ELK4 (Homo sapiens, UniProt P28324-2 1-405); details: protein: recombinant; tags: N-terminal GST; dsDNA, one strand shown
T10 sequence: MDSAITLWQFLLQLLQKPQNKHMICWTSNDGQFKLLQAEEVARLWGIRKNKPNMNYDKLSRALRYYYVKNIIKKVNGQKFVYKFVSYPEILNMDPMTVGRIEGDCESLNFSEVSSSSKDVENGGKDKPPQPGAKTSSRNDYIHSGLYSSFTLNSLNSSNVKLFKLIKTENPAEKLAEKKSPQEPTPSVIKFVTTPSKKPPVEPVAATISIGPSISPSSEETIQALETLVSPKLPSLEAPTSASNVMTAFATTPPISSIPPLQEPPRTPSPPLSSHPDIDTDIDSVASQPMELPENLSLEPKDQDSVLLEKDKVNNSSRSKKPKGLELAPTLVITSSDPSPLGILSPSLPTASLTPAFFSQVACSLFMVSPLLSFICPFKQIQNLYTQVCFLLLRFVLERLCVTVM
Outline: as §1

ELF3 = target: T11, ELF3 (Homo sapiens, UniProt P78545 1-371); details: protein: recombinant; tags: N-terminal GST; dsDNA, one strand shown
T11 sequence: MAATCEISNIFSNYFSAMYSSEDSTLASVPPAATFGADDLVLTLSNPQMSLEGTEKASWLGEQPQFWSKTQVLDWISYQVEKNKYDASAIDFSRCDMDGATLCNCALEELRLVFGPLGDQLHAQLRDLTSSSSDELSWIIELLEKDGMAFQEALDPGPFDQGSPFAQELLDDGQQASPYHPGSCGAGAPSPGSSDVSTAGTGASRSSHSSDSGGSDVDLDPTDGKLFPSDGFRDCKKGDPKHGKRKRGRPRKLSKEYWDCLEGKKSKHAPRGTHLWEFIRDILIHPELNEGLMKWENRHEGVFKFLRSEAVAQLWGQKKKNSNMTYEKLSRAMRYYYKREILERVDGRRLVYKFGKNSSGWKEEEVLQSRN
Outline: as §1

Row | Sequence | binding signal (FEV) | binding signal (ETV5) | binding signal (HSF1) | binding signal (ELF4) | binding signal (ETV2) | binding signal (CRX) | binding signal (ETV1) | binding signal (ERF) | binding signal (ETV3L) | binding signal (ETS2) | binding signal (SPDEF) | binding signal (ETV7) | binding signal (ELF5) | binding signal (ETV3) | binding signal (ETV6) | binding signal (ELK4) | binding signal (ELF3)
1 | TTGCGC | 1.05 fold enrichment (6-mer frequency, TF over GST control) | 1.11 fold enrichment (6-mer frequency, TF over GST control) | 1.05 fold enrichment (6-mer frequency, TF over GST control) | 1.06 fold enrichment (6-mer frequency, TF over GST control) | 1.11 fold enrichment (6-mer frequency, TF over GST control) | 1.05 fold enrichment (6-mer frequency, TF over GST control) | 1.16 fold enrichment (6-mer frequency, TF over GST control) | 1.28 fold enrichment (6-mer frequency, TF over GST control) | 1.13 fold enrichment (6-mer frequency, TF over GST control) | 1.16 fold enrichment (6-mer frequency, TF over GST control) | 1.06 fold enrichment (6-mer frequency, TF over GST control) | 1.12 fold enrichment (6-mer frequency, TF over GST control) | 1.03 fold enrichment (6-mer frequency, TF over GST control) | 1.07 fold enrichment (6-mer frequency, TF over GST control) | 1.06 fold enrichment (6-mer frequency, TF over GST control) | – | –
2 | TACACG | 1.12 fold enrichment (6-mer frequency, TF over GST control) | 1.22 fold enrichment (6-mer frequency, TF over GST control) | 1.04 fold enrichment (6-mer frequency, TF over GST control) | 1.14 fold enrichment (6-mer frequency, TF over GST control) | – | 1.1 fold enrichment (6-mer frequency, TF over GST control) | 1.16 fold enrichment (6-mer frequency, TF over GST control) | 1.06 fold enrichment (6-mer frequency, TF over GST control) | 1.03 fold enrichment (6-mer frequency, TF over GST control) | 1.11 fold enrichment (6-mer frequency, TF over GST control) | 1.18 fold enrichment (6-mer frequency, TF over GST control) | 1.15 fold enrichment (6-mer frequency, TF over GST control) | 1.13 fold enrichment (6-mer frequency, TF over GST control) | 1.08 fold enrichment (6-mer frequency, TF over GST control) | 1.07 fold enrichment (6-mer frequency, TF over GST control) | 1.21 fold enrichment (6-mer frequency, TF over GST control) | 1.15 fold enrichment (6-mer frequency, TF over GST control)
